Assay results from PubChem BioAssay (EPA / NIEHS).
Records with an inconclusive call do not appear. Activity calls are given as the source filed them. The calls were made as follows, unless noted: active = hit-call score of the fitted dose curve at least 0.9, where 1 is the maximum; inactive = score below 0.9.

Key:
[1] = ATG_TCF_b_cat_CIS: Attagene CIS-FACTORIAL HepG2 Assay for human T-Cell-Factor with beta-catenin (TCF/b-cat) (AID 2282965); details: HepG2 TCF/beta-catenin cis-reporter transcription, actives raise or lower the signal
Procedure, shortened: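 Using capillary electrophoresis as the read-out, labelled reporter cDNA fragments from transiently transfected HepG2 were sized and quantified. Exposure lasted 24 hours; activity in either direction was referenced to DMSO.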

[2] = ATG_TAL_CIS: Attagene CIS-FACTORIAL HepG2 Assay for human TAL Basal Promoter (AID 2282966); details: HepG2 Attagene cis-factorial TAL promoter reporter; actives raise or lower the signal;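 also: background control endpoint measuring basal TAL promoter reporter mRNA not a specific factor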
Procedure, shortened: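 Endogenous transcription-factor activity is sensed in HepG2 cells through transfected cis-promoter reporter constructs. After 24 h dosing, reporter transcripts are quantified by RT-PCR and capillary electrophoresis. Gain or loss of signal is fitted relative to DMSO.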

[3] = ATG_TGFb_CIS: Attagene CIS-FACTORIAL HepG2 Assay for human Transforming Growth Factor (TGF) (AID 2282967); details: HepG2 Attagene CIS TGFb reporter, mRNA transcription; actives raise or lower the signal
Procedure, shortened: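 After a 24-hour incubation with compound, transfected HepG2 cells were lysed for RNA; reporter cDNA was amplified, fluorescently end-labeled and separated by CE. DMSO served as baseline for bidirectional fits.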

[4] = ATG_VDRE_CIS: Attagene CIS-FACTORIAL HepG2 Assay for human Vitamin D Receptor Element (VDRE) (AID 2282968); details: HepG2 VDRE cis-reporter transcription, actives raise or lower the signal
Procedure, shortened: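 Steps: transfect HepG2 with multiple reporter transcription units; dose chemicals 24 h; isolate RNA; RT-PCR; label with 6-FAM primer extension; HpaI digest; capillary electrophoresis. Curves fitted both directions against DMSO.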

[5] = molecular target: Estrogen receptor (Homo sapiens) (UniProt P03372); experiment: ATG_ERa_TRANS: Attagene TRANS-FACTORIAL HepG2 Assay for human Estrogen Receptor alpha (ERa) (AID 2282970; active = hit-call score of the fitted dose curve at least 0.9, where 1 is the maximum); details: HepG2 Attagene TRANS ERa GAL4 reporter, mRNA
Procedure, shortened: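 Transfected HepG2 cells carrying GAL4-UAS-driven reporter units were dosed for 24 hours. Total RNA was reverse-transcribed, reporter sequences PCR-amplified, FAM-labelled, HpaI-digested and resolved by capillary electrophoresis. Increases over DMSO control defined activity.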

[6] = molecular target: X-box-binding protein 1 (Homo sapiens) (UniProt P17861); experiment: ATG_Xbp1_CIS: Attagene CIS-FACTORIAL HepG2 Assay for human X-box Binding Protein 1 (XBP1) (AID 2282972); details: HepG2 XBP1 cis-element reporter, Attagene multiplex; actives raise or lower the signal
Procedure, shortened: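 Multiplexed cis-reporter readout in transfected HepG2 liver cells. Exposure lasted 24 hours. Activity in either direction was fitted against DMSO as negative control and baseline.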

[7] = ATG_M_19_TRANS: Attagene TRANS-FACTORIAL HepG2 Assay for M19 Transcription Factor (Internal Marker) (AID 2282974; active = hit-call score of the fitted dose curve at least 0.9, where 1 is the maximum); details: HepG2 Attagene TRANS-FACTORIAL M19 internal marker reporter
Procedure, shortened: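 Using RT-PCR and capillary electrophoresis, reporter mRNA from transiently transfected human HepG2 cells was quantified following 24 h exposure; activity was fitted in the positive direction against DMSO.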

[8] = molecular target: Glucocorticoid receptor (Homo sapiens) (UniProt P04150); experiment: ATG_GR_TRANS: Attagene TRANS-FACTORIAL HepG2 Assay for human Glucocorticoid Receptor (GR) (AID 2282978; active = hit-call score of the fitted dose curve at least 0.9, where 1 is the maximum;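 also: activators score as hits since higher reporter transcript over DMSO is fitted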); details: HepG2 Attagene TRANS GR reporter, mRNA transcription
Procedure, shortened: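 Exogenous NR-GAL4 fusion activity was assessed through induced GAL4-UAS reporter transcripts in transfected human HepG2 cells, quantified after 24 h by RT-PCR and fluorescent capillary electrophoresis with DMSO as baseline.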

[9] = molecular target: Estrogen-related receptor gamma (Homo sapiens) (UniProt P62508); experiment: ATG_ERRg_TRANS: Attagene TRANS-FACTORIAL HepG2 Assay for human Estrogen-Related Receptor gamma (ERRg) (AID 2282977; active = hit-call score of the fitted dose curve at least 0.9, where 1 is the maximum;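 also: hits increase reporter signal over DMSO so potencies reflect activators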); details: HepG2 Attagene TRANS reporter, ERRg transactivation
Procedure, shortened: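 Exogenous NR-Gal4 chimera activity measured as reporter transcript induction after 24 h in transiently transfected HepG2 cells. RNA reverse-transcribed, PCR-amplified, 6-FAM-labelled and resolved by capillary electrophoresis; increase over DMSO baseline.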

Measured: AC50

Sequence of Estrogen-related receptor gamma (Homo sapiens) (P62508 whole entry, looked up, the tested form may be a part): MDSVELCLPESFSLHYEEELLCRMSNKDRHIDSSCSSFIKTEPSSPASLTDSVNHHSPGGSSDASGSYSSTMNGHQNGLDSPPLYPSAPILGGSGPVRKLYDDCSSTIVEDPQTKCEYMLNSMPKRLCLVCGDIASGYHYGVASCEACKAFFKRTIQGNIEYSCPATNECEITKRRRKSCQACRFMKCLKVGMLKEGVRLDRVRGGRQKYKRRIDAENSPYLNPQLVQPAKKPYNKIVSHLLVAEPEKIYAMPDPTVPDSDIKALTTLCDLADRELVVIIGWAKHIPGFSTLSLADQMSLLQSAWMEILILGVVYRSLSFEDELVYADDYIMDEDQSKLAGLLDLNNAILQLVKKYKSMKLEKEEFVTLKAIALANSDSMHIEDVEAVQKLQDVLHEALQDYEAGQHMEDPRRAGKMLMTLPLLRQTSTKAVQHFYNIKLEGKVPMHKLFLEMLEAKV
Sequence of Estrogen receptor (Homo sapiens) (P03372 whole entry, looked up, the tested form may be a part): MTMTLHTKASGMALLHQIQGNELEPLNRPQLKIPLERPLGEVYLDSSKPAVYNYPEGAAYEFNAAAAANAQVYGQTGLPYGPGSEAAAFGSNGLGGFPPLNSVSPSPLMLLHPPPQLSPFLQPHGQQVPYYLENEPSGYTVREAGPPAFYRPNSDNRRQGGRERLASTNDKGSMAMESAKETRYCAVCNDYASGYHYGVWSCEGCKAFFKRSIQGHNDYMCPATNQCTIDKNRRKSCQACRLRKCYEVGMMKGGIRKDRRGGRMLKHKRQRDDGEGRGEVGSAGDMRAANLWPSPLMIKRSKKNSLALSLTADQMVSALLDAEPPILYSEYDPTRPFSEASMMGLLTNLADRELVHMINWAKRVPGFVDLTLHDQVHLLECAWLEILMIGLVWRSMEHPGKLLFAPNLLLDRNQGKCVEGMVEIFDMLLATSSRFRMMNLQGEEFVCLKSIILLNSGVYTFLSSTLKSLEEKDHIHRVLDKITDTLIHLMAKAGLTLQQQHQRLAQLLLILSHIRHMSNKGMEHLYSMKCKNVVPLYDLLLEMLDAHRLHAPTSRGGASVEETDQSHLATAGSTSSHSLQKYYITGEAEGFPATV
Sequence of Glucocorticoid receptor (Homo sapiens) (P04150 whole entry, looked up, the tested form may be a part): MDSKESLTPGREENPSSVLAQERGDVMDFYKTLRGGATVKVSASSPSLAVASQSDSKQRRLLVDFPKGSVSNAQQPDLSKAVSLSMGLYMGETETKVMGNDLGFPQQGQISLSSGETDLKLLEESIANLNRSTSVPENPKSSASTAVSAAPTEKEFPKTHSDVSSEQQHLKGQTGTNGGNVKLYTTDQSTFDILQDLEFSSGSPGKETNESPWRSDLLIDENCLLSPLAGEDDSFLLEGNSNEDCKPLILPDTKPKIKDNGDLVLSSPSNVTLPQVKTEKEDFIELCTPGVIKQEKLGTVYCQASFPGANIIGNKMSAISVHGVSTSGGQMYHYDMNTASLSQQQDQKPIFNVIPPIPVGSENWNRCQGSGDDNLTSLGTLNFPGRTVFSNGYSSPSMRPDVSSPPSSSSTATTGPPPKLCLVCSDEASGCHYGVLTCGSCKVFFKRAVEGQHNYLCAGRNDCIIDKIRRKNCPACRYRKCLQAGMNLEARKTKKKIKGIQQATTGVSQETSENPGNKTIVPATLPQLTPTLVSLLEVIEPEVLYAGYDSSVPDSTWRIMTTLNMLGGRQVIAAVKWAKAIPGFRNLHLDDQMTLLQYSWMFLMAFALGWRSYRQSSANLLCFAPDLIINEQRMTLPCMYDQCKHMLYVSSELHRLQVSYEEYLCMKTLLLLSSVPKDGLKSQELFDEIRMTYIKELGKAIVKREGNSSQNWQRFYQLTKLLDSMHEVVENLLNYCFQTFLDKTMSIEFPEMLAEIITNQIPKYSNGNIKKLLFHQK
Sequence of X-box-binding protein 1 (Homo sapiens) (P17861 whole entry, looked up): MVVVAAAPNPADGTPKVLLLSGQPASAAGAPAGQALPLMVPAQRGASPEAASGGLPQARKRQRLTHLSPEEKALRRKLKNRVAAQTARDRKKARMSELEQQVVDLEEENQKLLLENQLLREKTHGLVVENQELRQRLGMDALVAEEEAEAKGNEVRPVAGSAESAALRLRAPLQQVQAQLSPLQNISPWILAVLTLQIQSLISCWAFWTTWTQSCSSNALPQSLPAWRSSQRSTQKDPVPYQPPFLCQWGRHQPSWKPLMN

COC(=O)c1ccc(O)cc1
active: [5] 63.8 µM
inactive: [1] | [2] | [3] | [4] | [6]

Cc1ccc(C)c(C)c1
not listed: [9]
inactive: all other assays above

Cc1ccc(C(C)C)c(O)c1
active: [5] 46.1 µM
not listed: [6] | [7]
inactive: all other assays above

CNCc1cc(F)ccc1Oc1ccc(Cl)c(Cl)c1
not listed: [7] | [8] | [9]
inactive: all other assays above

FC(F)(F)C(F)(F)C(F)(F)C(F)(F)C(F)(F)C(F)(F)CCI
not listed: [7] | [8] | [9]
inactive: all other assays above

Nc1nc(N)c2nc(CNc3ccc(C(=O)N[C@@H](CCC(=O)O)C(=O)O)cc3)cnc2n1
active: [1] 116 µM
not listed: [6] | [7]
inactive: all other assays above

Cc1nc(-c2ccc3c(c2)CCN(CCC2CCC(NC(=O)/C=C/c4ccc(F)cc4)CC2)CC3)no1 (stereo not given)
not listed: [7] | [9]
inactive: all other assays above

CCCCCCC(=O)OCC
active: [5] 17.6 µM
not listed: [7] | [8]
inactive: all other assays above

CCCCCCOCCO
not listed: [7] | [9]
inactive: all other assays above

CCCCCCCCCCCC(=O)OC
not listed: [6] | [7] | [9]
inactive: all other assays above

Nc1ccccc1N
active: [4] 34.8 µM | [6] 51.8 µM
not listed: [7] | [9]
inactive: all other assays above

COCCOCCOC
not listed: [7] | [8] | [9]
inactive: all other assays above

Cc1c(C(=O)O)c(O)cc2c1C(=O)c1c(O)c([C@@H]3O[C@H](CO)[C@@H](O)[C@H](O)[C@H]3O)c(O)c(O)c1C2=O
not listed: [6] | [7] | [9]
inactive: all other assays above

CN1CCN(Cc2cc(-c3ccc4[nH]c(=O)oc4c3)co2)[C@@H](c2ccc(F)cc2)C1
active: [1] 25.7 µM | [4] 27.4 µM
not listed: [7] | [9]
inactive: all other assays above

COc1cc(-c2nc(NC(=O)c3cc4cc(C)cc(C)c4n3CC(=O)O)sc2CCC2CCCCC2)c(OC)cc1Cl
active: [1] 5.17 µM | [2] 100 µM | [3] 26 µM | [4] 7.46 µM | [6] 21.7 µM
inactive: [5] | [8]

c1cc(-c2ccncc2)ccn1
not listed: [7] | [8] | [9]
inactive: all other assays above

C[Si]1(C)O[Si](C)(C)O[Si](C)(C)O[Si](C)(C)O1
active: [5] 38.8 µM
inactive: [1] | [2] | [3] | [4] | [6]

CC(CO)OC(C)CO (stereo not given) (tested in a mixture with another compound)
not listed: [7] | [8] | [9]
inactive: all other assays above

Cc1ccc(N(C)C)cc1
not listed: [7] | [9]
inactive: all other assays above

CC(C)(C)c1cc(O)c(C(C)(C)C)cc1O
active: [1] 8.01 µM | [4] 32 µM
inactive: [2] | [3] | [5] | [8]

O=c1c(O)c(-c2ccc(O)c(O)c2)oc2cc(O)cc(O)c12
inactive: [1] | [2] | [3] | [4] | [6]
active: [5] 14.9 µM

O=c1[nH]cc(F)c(=O)[nH]1
active: [5] 26.1 µM
inactive: [1] | [2] | [3] | [4] | [8]

Cc1cccc(C)c1O
inactive: [1] | [2] | [3] | [4] | [9]
active: [5] 31.9 µM

COc1ccc(C)cc1N
not listed: [6] | [9]
inactive: all other assays above

CCOc1ccc2c(c1)C(C)=CC(C)(C)N2
active: [1] 58.1 µM | [3] 151 µM | [4] 38.2 µM | [5] 40.7 µM | [6] 155 µM
inactive: [2] | [9]

O=C(N[C@@H](Cc1ccccc1)[C@@H](O)C(=O)N1C[C@@H](O)[C@@H](O)C1)c1cc2cc(Cl)ccc2[nH]1
active: [6] 151 µM
not listed: [7] | [9]
inactive: all other assays above
